# According to publication PMC5700166:
# Changes are numbered by the printed parent chain.
# Target: T1, GST-Nv-NF-kB (Cys allele) (Nematostella vectensis, UniProt E5G601 2-411)
# T1 sequence: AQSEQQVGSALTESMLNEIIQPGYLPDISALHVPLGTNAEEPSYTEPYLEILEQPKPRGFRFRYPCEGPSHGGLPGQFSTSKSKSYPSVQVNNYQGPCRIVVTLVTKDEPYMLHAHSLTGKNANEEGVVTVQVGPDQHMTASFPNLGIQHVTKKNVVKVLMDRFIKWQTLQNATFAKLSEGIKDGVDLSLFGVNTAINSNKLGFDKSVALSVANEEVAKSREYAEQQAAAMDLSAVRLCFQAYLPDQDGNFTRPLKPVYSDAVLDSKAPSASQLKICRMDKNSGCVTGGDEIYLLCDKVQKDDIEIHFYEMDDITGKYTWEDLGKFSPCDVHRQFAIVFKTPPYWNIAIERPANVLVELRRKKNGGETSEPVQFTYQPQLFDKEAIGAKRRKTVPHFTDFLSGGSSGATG
# Assay: protein-binding microarray (PBM); PBM: ~300 nM protein, 6 mM HEPES pH 7.8, 80 mM KCl, 0.5 mM EDTA, 0.5 mM EGTA, 6% glycerol, 35 ng/ul poly-dIdC, 1% milk, 1 h, room temperature; Ap Aiptasia and Nv Nematostella (sea anemones) / Co Capsaspora / Aq Amphimedon (sponge) / Dm Drosophila / Hu human; RHD is the Rel homology domain; high values mean tight binding
# Conditions: dsDNA, one strand shown
row,Sequence,binding signal [z-score]
1,CCGATTAACATCAGCCCCCCGTCTGATGTTAATCGGGTCTTGATTCGCTTGACGCTGCTG,2.22
2,CCGATTAACATCAAACAGGGAAATGATGTTAATCGGGTCTTGATTCGCTTGACGCTGCTG,4.69
3,CCGATTAACATCAATAAAGTCCCTGATGTTAATCGGGTCTTGATTCGCTTGACGCTGCTG,7.06
4,CCGATTAACATCAGGGAATTAGATGATGTTAATCGGGTCTTGATTCGCTTGACGCTGCTG,3.48
5,CCGATTAACATCAAGCCCCCCCATGATGTTAATCGGGTCTTGATTCGCTTGACGCTGCTG,3.07
6,CCGATTAACATCAGGAAAGTACCTGATGTTAATCGGGTCTTGATTCGCTTGACGCTGCTG,5.99
7,CCGATTAACATCAACTTTCCCAGTGATGTTAATCGGGTCTTGATTCGCTTGACGCTGCTG,2
8,CCGATTAACATCAGAGTTTCCCATGATGTTAATCGGGTCTTGATTCGCTTGACGCTGCTG,3.42
9,CCGATTAACATCAGTATTCCCCATGATGTTAATCGGGTCTTGATTCGCTTGACGCTGCTG,7.73
10,CCGATTAACATCAACGGGAACTCTGATGTTAATCGGGTCTTGATTCGCTTGACGCTGCTG,1.64
11,CCGATTAACATCACCATTTTCCCTGATGTTAATCGGGTCTTGATTCGCTTGACGCTGCTG,4.65
12,CCGATTAACATCACATACCCCCCTGATGTTAATCGGGTCTTGATTCGCTTGACGCTGCTG,3.25
13,CCGATTAACATCACCGTTTTCCCTGATGTTAATCGGGTCTTGATTCGCTTGACGCTGCTG,4.51
14,CCGATTAACATCACCGCTTCCCTTGATGTTAATCGGGTCTTGATTCGCTTGACGCTGCTG,1.86
15,CCGATTAACATCATGGGGACGACTGATGTTAATCGGGTCTTGATTCGCTTGACGCTGCTG,3.19
16,CCGATTAACATCAGGGGAGTGTATGATGTTAATCGGGTCTTGATTCGCTTGACGCTGCTG,3.38
17,CCGATTAACATCAAACTTTTCCCTGATGTTAATCGGGTCTTGATTCGCTTGACGCTGCTG,5.66
18,CCGATTAACATCAGGGAAAAACCTGATGTTAATCGGGTCTTGATTCGCTTGACGCTGCTG,7.26
19,CCGATTAACATCACGAAATTCCCTGATGTTAATCGGGTCTTGATTCGCTTGACGCTGCTG,6.78
20,CCGATTAACATCAGGTAATTACCTGATGTTAATCGGGTCTTGATTCGCTTGACGCTGCTG,4.18

row,Sequence,binding signal [z-score]
1,CCGATTAACATCATGGTGGGAAATGATGTTAATCGGGTCTTGATTCGCTTGACGCTGCTG,2.69
2,CCGATTAACATCAGGGAAGGACCTGATGTTAATCGGGTCTTGATTCGCTTGACGCTGCTG,2.28
3,CCGATTAACATCAGGGGAAGAAATGATGTTAATCGGGTCTTGATTCGCTTGACGCTGCTG,5.99
4,CCGATTAACATCAAAAAACTACCTGATGTTAATCGGGTCTTGATTCGCTTGACGCTGCTG,3
5,CCGATTAACATCAGACATTCCCATGATGTTAATCGGGTCTTGATTCGCTTGACGCTGCTG,2.27
6,CCGATTAACATCAAAAATTCCCATGATGTTAATCGGGTCTTGATTCGCTTGACGCTGCTG,7.75
7,CCGATTAACATCAGGGAATCAGATGATGTTAATCGGGTCTTGATTCGCTTGACGCTGCTG,1.61
8,CCGATTAACATCAATTTTTTCCCTGATGTTAATCGGGTCTTGATTCGCTTGACGCTGCTG,5.88
9,CCGATTAACATCACCCCCACCCCTGATGTTAATCGGGTCTTGATTCGCTTGACGCTGCTG,2.96
10,CCGATTAACATCAAATAATTCCCTGATGTTAATCGGGTCTTGATTCGCTTGACGCTGCTG,7.21
11,CCGATTAACATCAGGGAAAAGAATGATGTTAATCGGGTCTTGATTCGCTTGACGCTGCTG,4.22
12,CCGATTAACATCACGGTAATCCCTGATGTTAATCGGGTCTTGATTCGCTTGACGCTGCTG,1.91
13,CCGATTAACATCAGGGAATACACTGATGTTAATCGGGTCTTGATTCGCTTGACGCTGCTG,2.43
14,CCGATTAACATCATGGGAAGGTTTGATGTTAATCGGGTCTTGATTCGCTTGACGCTGCTG,1.55
15,CCGATTAACATCAAAAAATTACCTGATGTTAATCGGGTCTTGATTCGCTTGACGCTGCTG,4.07
16,CCGATTAACATCACCTATTCCCCTGATGTTAATCGGGTCTTGATTCGCTTGACGCTGCTG,5.93
17,CCGATTAACATCAACTCGGGAAATGATGTTAATCGGGTCTTGATTCGCTTGACGCTGCTG,2.75
18,CCGATTAACATCAACCAATCCCCTGATGTTAATCGGGTCTTGATTCGCTTGACGCTGCTG,5.28
19,CCGATTAACATCAAAGATTTCCCTGATGTTAATCGGGTCTTGATTCGCTTGACGCTGCTG,6.33

# Target: T2, GST-Nv-NF-kB (Ser allele) (Nematostella vectensis, UniProt A7UNT2 2-411)
# T2 sequence: T1 sequence with Q21R, C66S, S207N, E215Q, V217A, E225K, A268E, D399E
# Assay: as above
# Conditions: dsDNA, one strand shown
row,Sequence,binding signal [z-score]
1,CCGATTAACATCAGCCCCCCGTCTGATGTTAATCGGGTCTTGATTCGCTTGACGCTGCTG,1.71
2,CCGATTAACATCAATAAAGTCCCTGATGTTAATCGGGTCTTGATTCGCTTGACGCTGCTG,7.32
3,CCGATTAACATCAAGCCCCCCCATGATGTTAATCGGGTCTTGATTCGCTTGACGCTGCTG,3.1
4,CCGATTAACATCAGGAAAGTACCTGATGTTAATCGGGTCTTGATTCGCTTGACGCTGCTG,8.2
5,CCGATTAACATCAGTATTCCCCATGATGTTAATCGGGTCTTGATTCGCTTGACGCTGCTG,6.79
6,CCGATTAACATCAACGGGAACTCTGATGTTAATCGGGTCTTGATTCGCTTGACGCTGCTG,1.08
7,CCGATTAACATCACCATTTTCCCTGATGTTAATCGGGTCTTGATTCGCTTGACGCTGCTG,7.17
8,CCGATTAACATCACATACCCCCCTGATGTTAATCGGGTCTTGATTCGCTTGACGCTGCTG,3.69
9,CCGATTAACATCACCGTTTTCCCTGATGTTAATCGGGTCTTGATTCGCTTGACGCTGCTG,6.61
10,CCGATTAACATCAAACTTTTCCCTGATGTTAATCGGGTCTTGATTCGCTTGACGCTGCTG,6.83
11,CCGATTAACATCAGGGAAAAACCTGATGTTAATCGGGTCTTGATTCGCTTGACGCTGCTG,7.89
12,CCGATTAACATCACGAAATTCCCTGATGTTAATCGGGTCTTGATTCGCTTGACGCTGCTG,7.28
13,CCGATTAACATCAGGTAATTACCTGATGTTAATCGGGTCTTGATTCGCTTGACGCTGCTG,5.28
14,CCGATTAACATCAGGGAAGGACCTGATGTTAATCGGGTCTTGATTCGCTTGACGCTGCTG,1.09
15,CCGATTAACATCAGGGGAAGAAATGATGTTAATCGGGTCTTGATTCGCTTGACGCTGCTG,6.85
16,CCGATTAACATCAAAAAACTACCTGATGTTAATCGGGTCTTGATTCGCTTGACGCTGCTG,7.62
17,CCGATTAACATCAAAAATTCCCATGATGTTAATCGGGTCTTGATTCGCTTGACGCTGCTG,6.99
18,CCGATTAACATCAATTTTTTCCCTGATGTTAATCGGGTCTTGATTCGCTTGACGCTGCTG,7.47
19,CCGATTAACATCACCCCCACCCCTGATGTTAATCGGGTCTTGATTCGCTTGACGCTGCTG,1.75
20,CCGATTAACATCAAATAATTCCCTGATGTTAATCGGGTCTTGATTCGCTTGACGCTGCTG,7.13
21,CCGATTAACATCACGGTAATCCCTGATGTTAATCGGGTCTTGATTCGCTTGACGCTGCTG,1.84
22,CCGATTAACATCAGGGAATACACTGATGTTAATCGGGTCTTGATTCGCTTGACGCTGCTG,2.21
23,CCGATTAACATCAAAAAATTACCTGATGTTAATCGGGTCTTGATTCGCTTGACGCTGCTG,6.92
24,CCGATTAACATCACCTATTCCCCTGATGTTAATCGGGTCTTGATTCGCTTGACGCTGCTG,7.28
25,CCGATTAACATCAACCAATCCCCTGATGTTAATCGGGTCTTGATTCGCTTGACGCTGCTG,6.6
26,CCGATTAACATCAAAGATTTCCCTGATGTTAATCGGGTCTTGATTCGCTTGACGCTGCTG,7.19
